p53 reactivator = qHTS assay for re-activators of p53 using a Luc reporter. H1299 p53-A138V BP100-luciferase reporter, luminescence, 24 h. Potency, µM (top dose mostly 92.2 µM), for the others: at the top dose activity change, positive = activation, actives largely listed as activators. 0.063% of 320,000 active; also: % of control where 0% means no effect; nearly all actives have a fitted effect of over 45% in size
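H1299 (p53-null), stable ts p53-A138V + BP100-Luc; 1000 cells/well, Opti-MEM/10% FBS; cpd 4 pt, 1:5; 24 h, 37 deg C, 5% CO2; detection reagent 10 min RT; luminescence.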
AT treatment = qHTS Assay for Identifying a Potential Treatment of Ataxia-Telangiectasia. 0.19% of 320,000 active. Potency, µM (doses to about 57.5 µM), inactives show at the highest dose activation, hits mostly activators. F2112 A-T fibroblasts, KAP-1 phosphorylation AlphaLISA; neocarzinostatin DNA damage 30 min before lysis; also: % of control where 0% means no effect; nearly all actives have a fitted effect of over 45% in size
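hTERT-immortalized A-T patient fibroblasts (F2112), 500 cells/well in OPTI-MEM, 1% FBS, got compounds for 60 min, then NCS for 30 min at 37C. Lysates were then assayed for phospho-KAP-1 by AlphaLISA (anti-pKAP1 donor, anti-KAP1 acceptor beads), 6 hr at 25C.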
MCF10A rereplic = A quantitative high throughput screen for small molecules that induce DNA re-replication in MCF 10a normal breast cells; Potency, µM (doses to about 46.1 µM), without a hit: top-dose activity, positive = re-replication, usual class: activators; MCF 10A DNA re-replication, Hoechst nuclear intensity, 48 h; 2.9% of 350,000 active; AID 624296, 2012; also: % of control where 0% means no effect; nearly all actives have a fitted effect of over 50% in size
ELG1 genotoxic = qHTS screen for small molecules that induce genotoxicity in human embryonic kidney (HEK293T) cells expressing luciferase-tagged ELG1; HEK293T ELG1-luciferase reporter, luminescence, 16 h; Potency, µM (highest dose often 46 µM), for inactives: at the highest dose activity change, positive = activation, hits mostly activators; 1.3% of 330,000 active; AID 504466, 2011; also: % of control where 0% means no effect; nearly all actives have a fitted effect of over 60% in size
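After overnight (16 hr) compound treatment at 37 °C, ELG1-luciferase HEK293T cells were lysed with ONE-Glo; luminescence quantified 30 min later at room temperature.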
SW480 rereplic = A quantitative high throughput screen for small molecules that induce DNA re-replication in SW480 colon adenocarcinoma cells | AID 624297, 2012 | SW480 DNA re-replication, Hoechst DNA content imaging, 48 h | 1.8% of 340,000 active | Potency, µM (titrated, usually from 46.1 µM), inactives show at the highest dose re-replication activation, most hits filed as activators; also: % of control where 0% means no effect; nearly all actives have a fitted effect of over 55% in size
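Readout is total intensity of Hoechst-stained nuclei, excited at 405 nm and collected at 500-530 nm. Compound treatment lasted 48 hr at 37 C in 5% CO2 before staining.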
ELG1 DNA repair = qHTS screen for small molecules that inhibit ELG1-dependent DNA repair in human embryonic kidney (HEK293T) cells expressing luciferase-tagged ELG1; HEK293T ELG1-luciferase reporter, luminescence, 16 h; DNA damage induced by 5-fluorouridine; Potency, µM (titrated, usually from 46.1 µM), for the others: at the top dose activity change, negative = inhibition, most hits filed as inhibitors; 2.3% of 330,000 active; also: % is scaled to controls: 0 for no effect and ±100 for the full control effect; nearly all actives have a fitted effect of over 55% in size
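In this reporter screen, reduction of luminescence relative to DMSO vehicle indicated activity. Compounds and 5-fluorouridine were added together to 2,000 cells per well, incubated for 16 hr at 37 °C, then developed with ONE-Glo.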
* marks the source's active call; other numbers are inactive results; u = inconclusive; x = not tested or not shown; [ ] = another dose, or the depositor's remark. Rows were chosen to be rich in hits. Some 7.1% of all compounds tested hit in one or more screens of this group. Calls follow the shape of the dose curve; as a rule, active = well fitted curve in the direction sought with a large enough effect; inconclusive = small, poorly fitted or top-dose-only effect, or another doubt; inactive = no such curve, though single readings can be large; an effect the other way counts as inactive or inconclusive. Potency is read from the fitted curve at half-maximal effect.

SMILES	p53 reactivator	AT treatment	MCF10A rereplic	ELG1 genotoxic	SW480 rereplic	ELG1 DNA repair
C[C@@H](NC(=O)[C@@H]1Cc2ccccc2CN1)C(=O)NCC1CCCO1 (some centres not stated)	5.2%	-3.8%	4.4%	1.8%	0.8%	u
O=C(COC(=O)c1ccc(Br)o1)c1ccc(S(=O)(=O)N2CCCCC2)cc1	9.3%	5.0%	-1.7%	-2.8%	-9.9%	18.4%
Cc1ccc(S(=O)(=O)Oc2ccccc2[N+](=O)[O-])cc1	x	x	3.9%	x	27.8%	x
Cc1noc(C(=O)Nc2ccc(C#N)cc2)c1Cl	8.6%	11.4%	0.5%	2.3%	18.6%	14.0%
CCN(CC)c1ccc(NC(=O)/C=C\c2ccccc2Cl)cc1	11.7%	-22.2%	9.0%	7.31µM*	u	u
COCc1nnc(NC(=O)c2ccc(OC)cc2OC)s1	-8.6%	2.3%	1.9%	8.2µM*	-7.9%	u
O=C(CCc1ccccc1)Nc1nncs1	10.1%	-5.0%	0.9%	3.1%	-10.1%	-0.9%
CC(C)OCCCN1C(=O)c2[nH]nc(-c3ccccc3O)c2C1c1cccc(Cl)c1 (configuration not stated)	-19.0%	13.9%	u	-9.8%	u	u
COc1cc(/C=C2/CCC/C(=C\c3cc(O)c(OC)c(Cl)c3)C2=O)cc(Cl)c1O	-9.4%	-10.2%	2.06µM*	-14.2%	6.51µM*	14.6µM*
CCN1C(=O)/C(=C\C=C\c2ccccc2[N+](=O)[O-])SC1=S	3.6%	0.5%	4.11µM*	-4.9%	u	1.1%
CCCCCn1c(SCc2ccncc2)nc2cc(C(=O)NCc3ccco3)ccc2c1=O	-3.9%	-0.2%	6.3%	-9.2%	12.7%	6.51µM*
NC(=O)CCCSc1nc2ccccc2[nH]1	-4.7%	3.6%	-13.3%	-0.9%	4.3%	3.6%
CCOc1ccc(NC(=O)CCNC(=O)C2CCN(S(=O)(=O)c3ccccc3)CC2)cc1	6.3%	6.6%	18.0%	2.5%	-41.6%	0.0%
CCOc1ccc(-n2c(=O)c3sccc3n(CC(=O)NC3CCCCC3)c2=O)cc1	-0.5%	-1.6%	-3.3%	17.3%	-10.4%	u
CC(C)(C)NS(=O)(=O)c1ccc(CCC(=O)NCc2ccccn2)cc1	x	-3.2%	2.0%	-2.7%	u	-6.5%
Cc1ccc2nc(N3CCN(CCO)CC3)nc(-c3ccccc3)c2c1	-5.5%	6.1%	3.66µM*	-1.6%	11.6µM*	0.0%
CC1=C(C(=O)Nc2ccccc2)C(c2ccc[nH]2)n2ncnc2N1 (configuration not stated)	x	1.0%	x	x	x	x
COc1cc2cc(C)nc(Cc3cccc4ccccc34)c2cc1OC	-7.4%	9.2%	13µM*	-1.3%	5.2%	u
COc1cc(/C=C2/SC(N)=NC2=O)ccc1Oc1ccc([N+](=O)[O-])cc1[N+](=O)[O-]	-13.8%	-2.4%	0.8%	-2.1%	-0.6%	-1.3%
COc1ccc2oc(=O)c(C(=O)Nc3ccccc3O)cc2c1	6.7%	-3.0%	2.6%	0.651µM*	-1.9%	u
CN(C(=O)c1cccc(NC(=O)C2CCN(C(=O)OC(C)(C)C)CC2)c1)C1CCCCC1	-4.7%	-7.8%	7.0%	-8.2%	0.5%	23.1µM*
Cc1cccc(N(CC(=O)NCCSc2nc3ccccc3s2)S(=O)(=O)c2ccccc2)c1	-7.7%	1.4%	x	-1.1%	x	16.4µM*
COc1cc2cc(CN(Cc3cccnc3)C(=O)Nc3ccccc3)c(=O)[nH]c2cc1OC	-2.3%	0.1%	-33.8%	-1.9%	-11.1%	7.3µM*
COc1cccc(-c2ncc3ccccc3c2COC(=O)c2ccc(C(F)(F)F)cc2)c1	3.4%	6.2%	-4.9%	1.8%	2.4%	20.6µM*
CNC(=S)N(CCc1c(C)[nH]c2ccc(Cl)cc12)Cc1cccnc1	-2.1%	0.891µM*	-0.7%	-2.1%	-0.1%	-14.0%
SMILES	p53 reactivator	AT treatment	MCF10A rereplic	ELG1 genotoxic	SW480 rereplic	ELG1 DNA repair
COC(=O)c1sc(NC(=O)c2ccc(C)o2)nc1C	u	12.1%	-0.2%	u	-9.7%	u
Cc1cc(SCC(=O)NN)c2cc(Br)ccc2n1	15.1%	13.5%	9.2µM*	2.1%	u	6.2%
COc1ccc(C2Nc3ccccc3C(=O)N2Cc2ccco2)cc1COc1ccccc1F (configuration not stated)	-6.6%	3.3%	u	-3.3%	19.8%	18.4µM*
O=C(NC1CCCc2ccccc21)C1CCN(c2nnc(-n3cccc3)s2)CC1 (configuration not stated)	-13.2%	-0.7%	16.4µM*	-12.4%	-1.0%	u
COc1ccc(-c2csc(NC(=O)C3CC(=O)N(Cc4ccccc4)C3)n2)cc1OC (configuration not stated)	-28.7%	9.3%	u	-18.5%	-3.8%	11.6µM*
C/C(=N\NC(=O)c1nnn(-c2nonc2N)c1CN(C)c1ccccc1)c1cccc(O)c1	4.8%	1.3%	7.3%	-3.8%	-3.1%	-8.4%
Cc1cc(C(=O)N/N=C/c2cc(Cl)cc([N+](=O)[O-])c2O)n[nH]1	3.4%	-7.6%	12.7%	-7.7%	4.8%	13µM*
COc1cc(C2CC(c3cccnc3)=NN2c2ccc(F)cc2)cc(OC)c1OC (configuration not stated)	-2.1%	3.2%	u	u	8.2µM*	15.3%
CCOC(=O)c1c(NC(=O)CN2CCOCC2)sc2c1CC(C)(C)OC2	-2.0%	-2.0%	19.0%	-7.8%	10.2%	8.2µM*
COc1cc(CN(C)Cc2cccc3ccccc23)cc([N+](=O)[O-])c1O	x	4.7%	-2.1%	-3.9%	-1.0%	2.7%
CCOc1cc(C)nc(N2CCC(C(=O)NC3CC3)CC2)n1	x	x	0.3%	x	-10.7%	x
COCCNC(=O)C(c1ccc(C)cc1)N(Cc1ccco1)C(=O)CCC(=O)Nc1ccccn1 (configuration not stated)	0.7%	-1.6%	-0.2%	-3.6%	-17.3%	5.6%
Cc1ccc2cc(CN(Cc3ccco3)C(=O)c3ccccc3)c(=O)[nH]c2c1C	-1.2%	-1.0%	u	1.1%	1.2%[9.22 µM]	-8.1%
CC1CCN(C(=O)COC(=O)CCCN2C(=O)c3cccc4cccc(c34)C2=O)CC1	-0.8%	-2.4%	-2.3%	1.7%	-6.6%	11.1%
N=c1c(S(=O)(=O)c2ccc(F)cc2)cc2c(=O)n3ccccc3nc2n1CC1CCCO1 (configuration not stated)	0.8%	3.6%	16.4µM*	2.2%	18.4µM*	4.1%
O=C(NCc1ccccn1)c1nc(Cn2cc([N+](=O)[O-])cn2)no1	3.2%	-2.7%	8.1%	4.8%	-3.1%	6.9%
